# Laboratory results as given in ChEMBL document CHEMBL4513216, “Probing the Open Global Health Chemical Diversity Library for Multistage-Active Starting Points for Next-Generation Antimalarials” (ACS Infect Dis, 2020).
# Among all 69,000 compounds or so, about 8,600 (12%) showed an effect of 50% or more. Shown is part of a subset that was picked to be rich in strong results.
# System: Plasmodium berghei
# Assay: Screen against P. berghei liver stage (PbLuc), transformed with Luciferase, at 10uM
# Assay type: functional, HepG2
# Conditions: tested at 10 uM
row,Compound,INHIBITION [%]
1,CN(C)S(=O)(=O)NCC1(c2ccccc2Br)CC1,46.6
2,Cc1ccc(C(=O)NCc2ccc(N3CCCC(C(N)=O)C3)cc2)o1 (stereo not drawn),29.7
3,CCCc1ccc2oc(C(=O)N3CCC(O)CC3)c(C)c2c1,2.7
4,COc1cc(NCc2ccncc2)c(-c2nn[nH]n2)cc1OC,-34.6
5,Cc1ccsc1CN(C)C(=O)Cn1nc(-c2ccc(F)cc2)oc1=O,22.1
6,CN(C)C1CCN(Cc2cnc(S(C)(=O)=O)n2CC2CCCCC2)C1 (stereo not drawn),81.6
7,O=C1NCCO[C@H]2CN(C(=O)Cc3cccs3)CC[C@@H]12,14
8,O=C(O)[C@]12CCCN(Cc3cccs3)C[C@H]1CN(c1ncccn1)C2,-7.24
9,CCOc1ccccc1CNC(=O)N1CCC(Cc2cnn(C)c2)C1 (stereo not drawn),-12.45
10,CCCOc1ccc2c(c1)OCC(C(=O)NC(C)Cn1ccnc1)=C2 (stereo not drawn),51
11,N#Cc1ccc(CN2CCC(CN3CCOCC3)C2)cc1 (stereo not drawn),-11.9
12,CCn1cc(CNCC(c2ccc(C)s2)N2CCOCC2)cn1 (stereo not drawn),14.9
13,CN(Cc1nc(-c2ccccc2)no1)Cc1cnc(N2CCOCC2)s1,25.8
14,O=C(NCc1cncc2c1CCN(C1CCOCC1)C2)c1ccco1,61.3
15,O=C(NC1CCN(CC2CC2)C1)c1ccc(N2CCC(O)CC2)cc1 (stereo not drawn),77.7
16,Cc1nc(NCC23CCCN2CCC3)cc(C2CCCNC2)n1 (stereo not drawn),-71.1
17,O=C(NCc1cncc2c1CCN(C1CCOCC1)C2)c1ccno1,34.5
18,CC[C@H](C)[C@@H](CO)NC(C)Cc1ccc(F)cc1 (stereo partly drawn),8.24
19,Cc1cc(C)n(CC(C)CNC(=O)[C@@H](C)NC(=O)OC(C)(C)C)n1 (stereo partly drawn),-45.8
20,COc1ccc(C)cc1NC(=O)c1c(C)cn(C)c1CC(=O)O,-0.473
21,O=C(NCCCn1ccnc1)C1COCC(=O)N1Cc1ccccc1 (stereo not drawn),38.3
22,Cn1cc(N2CCN(c3ccc(C#N)c(Cl)c3)CC2=O)cn1,-11.6

row,Compound,INHIBITION [%]
1,CC(=O)NCC1CN(c2ccc3c(Cl)ccnc3c2F)CCO1 (stereo not drawn),23.8
2,CNC(=O)c1[nH]nc2c1CN(c1cc(C3CCCNC3)nc(C)n1)CC2 (stereo not drawn),55.4
3,Cn1cc(C(=O)N2CCC(c3ncc[nH]3)CC2)cn1,14
4,Cc1cnn(CC2CCCN2Cc2ncc(-c3ccc(F)cc3)o2)c1 (stereo not drawn),2.3
5,COCCn1cc(C(=O)Nc2nc3c(s2)CCC3)c2ccccc21,45.5
6,Cc1ccc(F)cc1C(=O)N1CCN(S(C)(=O)=O)[C@@H](C)C1,-2.23
7,Cc1nc(O)cc(C2(C)CCCNC2)n1 (stereo not drawn),1.4
8,COc1ccc(C(=O)C2CCCN(CCCn3cccn3)C2)c(OC)c1 (stereo not drawn),25.4
9,CN(C)c1ncc2c(n1)C1(CCN(Cc3ccccc3F)C1)COC2 (stereo not drawn),23.6
10,Cn1ccc(C(=O)N2CCCC2c2cc[nH]n2)n1 (stereo not drawn),21.925
11,CNc1nc(C(=O)N2CCN(c3ccc(Cl)c(Cl)c3)CC2)cs1,86.6
12,CC(C)c1nc(C2CCCN2C(=O)c2ccc3nncn3c2)no1 (stereo not drawn),5.11
13,COc1ccc(CN2CCc3[nH]nc(C(=O)N(C)C)c3C2)cc1,21.1
14,CCC(NS(=O)(=O)N1CCOCC1)c1ccccc1OC (stereo not drawn),4.41
15,CCN(C)S(=O)(=O)NCC1(c2ccccc2Br)CC1,51
16,O=C(NC1CC1)c1cc(C2CCCN(Cc3ccccn3)C2)no1 (stereo not drawn),-8.12
17,Cc1noc(C2CCN(C(=O)c3ccc(NC4CC4)nc3)CC2)n1,59.7
18,CC(C)c1nc(C2CCCN(C(=O)c3ccc4c(c3)OCO4)C2)no1 (stereo not drawn),45.1
19,CC(C)(C)S(=O)(=O)c1ccc(N2CCC(n3ccnc3)CC2)cn1,34.5
20,CC(=O)N1CCOC(c2cncc(CCC(=O)N(C)C)n2)C1 (stereo not drawn),-6.73
21,CC1Cc2ccccc2N1C(=O)Cn1nc(-c2cccs2)ccc1=O (stereo not drawn),44.3
22,Cc1cncc(C(=O)N2CCO[C@H]3[C@H](OCCN(C)C)CC[C@@H]32)c1,14.5

row,Compound,INHIBITION [%]
1,CN1CCC(NC(=O)CC2CN(Cc3ccccc3)CCO2)CC1 (stereo not drawn),9.41
2,Cc1cnn(CC2CCCN2c2ccc(C#N)cn2)c1 (stereo not drawn),-16
3,COc1cc(F)ccc1CC(=O)N1CC[C@H]2C(=O)NCCO[C@H]2C1,52.1
4,CCOCC(=O)Nc1ccc(-n2ccc(C(N)=O)n2)cc1,10.8
5,CCCc1nnc(NC(=O)N2CCCC2c2ccncc2)s1 (stereo not drawn),59.2
6,CCCS(=O)(=O)NCc1cccnc1Oc1ccc(C)nc1,1.93
7,O=C(c1cnc(-c2ncccn2)s1)N1CCCC(n2cccn2)C1 (stereo not drawn),21
8,CCc1ncc(CNC2CC(=O)N(CCc3cccc(Cl)c3)C2)cn1 (stereo not drawn),-11.5
9,O=C(NCc1ccco1)N1CCC(n2ccc(C(F)(F)F)n2)CC1,57.7
10,O=C1CC(NCc2ncc[nH]2)CN1CCc1cccc(Cl)c1 (stereo not drawn),39.9
11,CN(C)S(=O)(=O)NCc1cccnc1Oc1ccccc1F,5.46
12,O=C(c1ccco1)N1CCC(n2cc(-c3ccsc3)nn2)CC1,31.2
13,Cn1cc(CN2C[C@@H]3CCCO[C@@H]3[C@H](N3CCCC3=O)C2)cn1,-3.51
14,CCOC(=O)c1sc2ccsc2c1CNC(=O)C(C)(C)C#N,20.6
15,CCN(C(=O)NCc1ccc(C)cc1OC)C(C)c1cccnc1 (stereo not drawn),29.8
16,Cc1cccc(CNC2CC(=O)N(CCc3cccc(Cl)c3)C2)n1 (stereo not drawn),-13
17,CS(=O)(=O)NC(=O)c1ccn(-c2cccc(Br)c2)n1,16.3
18,COc1ncc(Cl)c(NCc2ccc(C(=O)N(C)C)cc2)n1,58.9
19,COCC1CN(C(=O)Nc2ccc(Cl)cc2Cl)CCO1 (stereo not drawn),6.85
20,c1ccc(CCc2noc(CN3CCC(N4CCSCC4)CC3)n2)cc1,7.97
21,Cc1cccc(I)c1C(=O)NCc1ncc[nH]1,8.08
22,Cc1noc(C2CCN(C(=O)c3ccc(N(C)C)nc3)CC2)n1,6.92

row,Compound,INHIBITION [%]
1,O=S(=O)(NCCc1ccccc1F)N1CCOCC1,53.8
2,NC(=O)CN1CCCC(C(=O)N2CCC(O)(c3ccccc3)CC2)C1 (stereo not drawn),58.3
3,CCc1[nH]c2c(CNC(=O)C3CNC(=O)C3)cc(C)cc2c1C (stereo not drawn),25.8
4,CCN(CC)c1nc2sc(C(=O)N3CCNC(=O)C3)cc2s1,-81.7
5,Cc1nc(C)n(CCC(=O)NCC2CCCOC2)n1 (stereo not drawn),26.55
6,CCC(C(=O)Nc1ccc2cn(CC)nc2c1)N1CCCC1=O (stereo not drawn),54.5
7,CN(C)C(CNC(=O)CCNC(=O)OCC(F)(F)F)c1ccsc1 (stereo not drawn),61.9
8,N#CC1(c2ccccc2)CCN(C(=O)C2CCCN(C(N)=O)C2)CC1 (stereo not drawn),30.5
9,Cc1oc(C(=O)O)cc1S(=O)(=O)Nc1cc(Br)ccc1Cl,38.8
10,COCC(=O)Nc1ccc(Oc2ccsc2C(=O)O)cc1,49.1
11,CC(Cn1ccnc1)NC(=O)NCc1ccc2c(c1)OCCO2 (stereo not drawn),-9.76
12,CC(NC(=O)C1=NN(C)C(=O)CC1)c1ccc(Cl)cc1 (stereo not drawn),20.9
13,Cc1cnn(CCNCc2ccc(OCc3noc(C)n3)cc2)c1,66.3
14,COC(=O)c1sccc1S(=O)(=O)N1CCC(Oc2cnccn2)CC1,53.7
15,COC(C)(C)CNC(=O)c1cn(-c2cccc(Cl)c2F)nn1,18.7
16,CC(O)CN(C)C(=O)CCNC(=O)OC(C)(C)C (stereo not drawn),44.9
17,CC(C)C(C)(CNC(=O)OC(C)(C)C)NC(=O)c1cnccn1 (stereo not drawn),0.705
18,CC(C)CN1CCC2(C1)CN(S(=O)(=O)c1cn(C)cn1)C2,35.8
19,C[C@@H](NC(=O)c1cccs1)c1onc(-c2cccnc2)c1C(=O)O,-20.8
20,CC1CCN(C(=O)C(C)Oc2ccc3c(c2)OCO3)CC1 (stereo not drawn),-20.5
21,CN(C)C(=O)CN1CCC(c2nnc(Cn3cccn3)n2C2CC2)CC1,16.3
22,CCc1nnc(CN(C)c2nccc(CCC(F)(F)F)n2)o1,59.3

row,Compound,INHIBITION [%]
1,CCN1CCN(S(=O)(=O)c2cc(C)c(C)cc2Br)CC1,66.5
2,CCN(CC)CC(=O)Nc1ccc(-n2ccc(C(N)=O)n2)cc1,50.2
3,CCOC(=O)[C@]12CCCN(Cc3cccs3)C[C@H]1CN(C(C)=O)C2,51.4
4,CCN(CCNC(=O)c1ccccc1Br)C1CC1,-2.42
5,CCCS(=O)(=O)NCc1cccnc1OCC,-1.53
6,COc1c(C2CCCN2c2ncnc3sccc23)c(C)nn1C (stereo not drawn),40
7,NC(=O)C(c1ccc(F)cc1)N1CCN(CCO)CC1 (stereo not drawn),56.9
8,Cn1c2ccc(F)cc2c2ncn(CCCN(CCO)CCO)c(=O)c21,24.7
9,Cc1c2ncn(CC(=O)N(C)C)c(=O)c2nn1C,0
10,Cn1cc(CN2CCC(F)(F)C3(CCN(c4ncccn4)C3)C2)cn1 (stereo not drawn),9.51
11,CCCS(=O)(=O)CC(=O)N1CCCC1c1noc(C2CC2)n1 (stereo not drawn),97.2
12,CC1CCCN(Cc2ccc(CNC(=O)NCc3ccncc3)cc2)C1 (stereo not drawn),22.5
13,O=C1CC(NS(=O)(=O)c2ccc(F)c(Cl)c2)CN1 (stereo not drawn),-6.67
14,COc1ncccc1CNC(=O)C1CC(=O)N(C)C1 (stereo not drawn),10.6
15,OCc1cn(Cc2cccc(F)c2)nn1,28.5
16,O=C(CCC(=O)N1CCC(c2noc3cc(F)ccc23)CC1)NC1CC1,10.5
17,CC1CCCCN1C(=O)CCn1cnc2sccc2c1=O (stereo not drawn),42.7
18,Fc1cnc(N2CCO[C@H]3[C@H](OCCN4CCCC4)CC[C@@H]32)nc1,4.68
19,Cc1cc(C2CCCN(Cc3noc(Cc4ccccc4)n3)C2)n[nH]1 (stereo not drawn),-10.8
20,Cc1ccsc1-c1nccn1CCN1CCCOC1=O,20.8
